According to PubChem BioAssay (NCI):
About 79,000 compounds went through this panel and 15% of them were active in at least one assay; those are over-represented in the sample as a whole. A number with no mark means an inactive call. Calls of active or inactive are those of the source. Cut-off read from the data, not from the text of the source: active = growth inhibition above about 70%; inactive = the rest.

Assay: NCI Yeast Anticancer Drug Screen. Data for the bub3 strain (AID 167)
Details: S. cerevisiae bub3 mutant strain, stronger effect = higher value
Protocol: Growth inhibition of yeast strains with defined genetic alterations is measured as a screen for potential anti-cancer activity. Selected strains with alterations in DNA damage repair or cell cycle control were exposed to compounds and growth inhibition was measured relative to vehicle treated controls. The strain used in this assay is bub3

[1] = at 5.0 µM (retest, dose inferred, filed as 0.5)
[2] = at 50.0 µM (retest, dose inferred, filed as 5.0)

SMILES | growth inhibition [1] | growth inhibition [2] | growth inhibition (at 50.0 µM)
O=C(CC1Sc2ccccc2NC1=O)Nc1ccc([N+](=O)[O-])cc1[N+](=O)[O-] (configuration not stated) | 36% | 97% (active) | 92% (active)
CC(N1CCOCC1)C(O)(c1ccccc1)c1ccccn1 (configuration not stated) | -2% | -15% | -42.4%
COc1ccc(Cc2c(-c3ccc(C)cc3)n[nH]c(=O)c2C2C(=O)N(c3ccccc3)N=C2c2ccccc2)cc1 (configuration not stated) | 63% | 96% (active) | 97.5% (active)
Clc1cc(Cl)c2cc3cccc[n+]3cc2c1Cl | -12% | 49% | 87.8% (active)
Cc1cccc2c1Oc1ccccc1C2N1C(=O)/C(=C/c2ccccc2Cl)SC1=S (configuration not stated) | 99% (active) | 74% (active) | 12.6%
CCC(C)NCCNc1cc(OC)cc2cccnc12 (configuration not stated) | -1% | -1% | 35%
O=c1ccc2c(COc3ccc(Cl)cc3Cl)c3ccc(O)cc3oc-2c1 | -4% | 1% | 25.1%
CCc1cccc(C)c1NC(=O)C1=C(C)NC(C)=C(C(=O)Nc2c(C)cccc2CC)C1c1ccc2c(c1)OCO2 | 26% | 26% | 90% (active)
COc1cc2c3c(c4ccc(OC)c(OC)c4c2cc1OC)CN1CCC[C@@H]1C3 | 8% | 98% (active) | 92.3% (active)
COC(=O)c1ccc2c(c1)CC1(C2)Cc2ccccc2C1=O (configuration not stated) | 6% | 98% (active) | 87.1% (active)
COc1cc2c(c(-c3cn(C)c4ccccc34)c1OC)OCO2 | 2% | 78% (active) | 84.5% (active)
O=c1c(Cl)nsnc1Cl | 100% (active) | 100% (active) | 99.7% (active)
CC(=O)Oc1ccc2c(c1)CCC1C2CCC2(C)C1CCC21CO1 (configuration not stated) | 3% | 44% | 83% (active)
Cn1cnc2[nH]c(Cl)nc(=S)c21 | -1% | -4% | 11.9%
